# GPR151 ag: activates the human receptor GPR151; PathHunter beta-arrestin GPR151 cells, luminescence; activation, % at 11.2 µM; 650,000 tested, 1% active; AID 1508602; in the data active = activation above about 4.9%
# FBW7 activator: activators of human E3 ligase FBW7. normalized activity (activation), % at 26.1 µM. AID 1259310. Q969H0. AlphaScreen FBW7–phospho-cyclin E peptide binding, activator screen. 650,000 tested, 0.13% active; in the data active = normalized activity above about 1.9%;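 note: purified mutant Fbw7 with reduced substrate affinity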
# Target sequence (Q969H0 whole entry, looked up): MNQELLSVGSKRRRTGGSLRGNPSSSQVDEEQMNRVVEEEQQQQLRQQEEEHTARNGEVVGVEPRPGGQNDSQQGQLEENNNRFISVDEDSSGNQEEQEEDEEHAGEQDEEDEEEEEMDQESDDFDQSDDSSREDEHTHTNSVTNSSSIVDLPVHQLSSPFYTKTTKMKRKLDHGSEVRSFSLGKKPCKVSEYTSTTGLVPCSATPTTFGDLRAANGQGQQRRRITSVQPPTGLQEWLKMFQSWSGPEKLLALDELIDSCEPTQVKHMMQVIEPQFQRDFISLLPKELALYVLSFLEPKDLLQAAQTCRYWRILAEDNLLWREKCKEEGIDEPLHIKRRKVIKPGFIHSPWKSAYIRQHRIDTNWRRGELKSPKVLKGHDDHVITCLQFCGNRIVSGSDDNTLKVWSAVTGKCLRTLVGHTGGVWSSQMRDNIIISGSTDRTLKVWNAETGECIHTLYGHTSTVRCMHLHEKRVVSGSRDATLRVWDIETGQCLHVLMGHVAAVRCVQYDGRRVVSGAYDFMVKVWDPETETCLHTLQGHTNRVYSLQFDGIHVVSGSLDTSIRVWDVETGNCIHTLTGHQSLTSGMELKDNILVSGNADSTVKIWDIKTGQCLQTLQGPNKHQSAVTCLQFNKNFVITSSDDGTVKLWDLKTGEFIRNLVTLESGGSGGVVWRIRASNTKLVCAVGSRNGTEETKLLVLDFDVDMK
# MITF primary: human MITF inhibition, primary screen | O75030 | AlphaScreen MITF homodimerization, bead proximity signal | inhibition, % at 2.6 µM | 650,000 tested, 0.91% active | AID 1259374; in the data active = inhibition above about 50%
# TEAD-YAP block: TEAD-YAP interaction inhibition | HEK-TIYL cells, TEAD-Gal4/YAP UAS-luciferase luminescence | inhibition, % at 9.12 µM | 640,000 tested, 1.4% active | AID 1259422; in the data active = inhibition above about 32%
# Hits are given with their value; 0 = inactive; - = not tested or not shown. This is a sample that favours compounds with a hit; in the whole collection about 3.4% have one here.
SMILES,GPR151 ag,FBW7 activator,MITF primary,TEAD-YAP block
CCS(=O)(=O)c1ncc(Cl)c(C(=O)Nc2cccc(C(F)(F)F)c2)n1,0,0,0,34
Cc1cc(NC(=O)C(C)(C)C)ccc1Br,0,0,0,0
COc1cccc(C2=NN3C(C2)c2cccc(OC)c2OC32CCCCC2)c1 (stereo not given),0,0,0,36.1
CCOc1cccc(/C=C2\NC(=S)N(C)C2=O)c1O,0,2.4,0,0
Cc1ccc(C)c(/C=N/Nc2nc(C)cc(=O)[nH]2)c1,0,0,0,0
COc1ccc(Cc2nnc(NCc3ccco3)[nH]c2=O)cc1,0,0,0,58
O=C(c1cccnc1Nc1ccc(OCc2ccccc2)cc1)N1CCCC1,0,0,0,0
CC[C@]1(O)C[C@H]2CN(CCc3c([nH]c4ccccc34)[C@H](C)[C@H]2c2cc3c(cc2OC)N(C)[C@H]2[C@@](O)(C(=O)OC)[C@H](C)[C@]4(CC)C=CCN5CC[C@]32[C@@H]54)C1,0,0,0,65
O=C(Nc1cc(Oc2ccc(Cl)cc2C2CCCCC2)cc([N+](=O)[O-])c1)c1cnn2c(C(F)(F)F)cc(-c3cccs3)nc12,0,0,0,0
COc1cc(OC)cc(C(=O)Oc2coc(CSc3nccc(C)n3)cc2=O)c1,0,0,0,0
CN(C)c1ccc(/C=N/NC(=S)Nc2cccc(C(=O)O)c2)cc1,0,0,0,64
Cc1cc(C(=O)Nc2ccccc2N2CCN(C)CC2)ccc1[N+](=O)[O-],0,0,0,0
O=C1CC(c2ccc3c(c2)OCCO3)Oc2ccc([N+](=O)[O-])cc21 (stereo not given),0,0,0,52
O=C(Cn1c2c(c3ccccc31)CCC2)Nc1nccs1,0,0,0,34
CC(C)(C)c1ccc(NC(=O)c2cnc3ccccn23)cc1,0,0,0,54.7
CCC(C)NC(=O)c1ccc(C)cc1C (stereo not given),0,0,0,0
O=C(Cc1ccc([N+](=O)[O-])cc1)OCC(=O)c1ccc2ccccc2c1,0,0,0,46
COc1ccc(-n2nc(C(=O)NCC(=O)NCCc3ccc(OC)c(OC)c3)c3ccccc3c2=O)cc1Cl,0,0,0,38
Cc1ccc(N2C(=N)S/C(=C/c3sccc3C)C2=O)cc1C,0,0,0,0
OC1CCCN(c2ncn(-c3ccc(Nc4nccc(-c5cccc(N6CCOCC6)c5)n4)cc3)n2)C1 (stereo not given),0,0,0,83
COc1cc(OC)cc(C(=O)N/N=C\c2ccc(OCC(N)=O)cc2)c1,0,0,0,56
COc1cccc(C(=O)N2CCN=C2SCc2ccc(F)cc2)c1,0,0,0,0
N#CC1=C(N)N(c2ccccc2)C2=C(C(=O)CCC2)C1c1cc(Br)cs1 (stereo not given),0,0,0,0
Cc1ccccc1-c1coc2cc(O)ccc2c1=O,0,0,0,0
O=C1CC(C(=O)N2CCC(Oc3ccc(C(=O)NCCc4ccccc4)cc3)CC2)CN1 (stereo not given),0,0,0,80
SMILES,GPR151 ag,FBW7 activator,MITF primary,TEAD-YAP block
COc1cc(C(=S)N2CCCCC2)ccc1OCc1ccccc1,0,0,0,0
O=C(c1cccc(S(=O)(=O)N2CCCC2)c1)c1cccc(S(=O)(=O)N2CCCC2)c1,0,0,0,33
COC(=O)C1=C(C)NC2=C(C(=O)CC(C)(C)C2)C1c1cccc(Cl)c1Cl (stereo not given),0,2.0,0,0
CC(C)(C)c1ccc(C(=O)Nc2nnc(COc3ccccc3)s2)cc1,0,0,0,0
CC(C)n1cnc2c(NCc3nc4ccccc4[nH]3)nc(Nc3ccc(N4CCOCC4)cc3)nc21,0,0,0,56.8
O=C(Cn1cnc([N+](=O)[O-])c1[N+](=O)[O-])Nc1cc(Oc2ccccc2)cc([N+](=O)[O-])c1,0,0,0,42
Cc1cccc(C)c1-n1c(SCc2ccccc2F)nc2c(sc(=S)n2-c2c(C)cccc2C)c1=O,0,0,0,41
COc1ccc(/C=N\NC(=O)C2=NNC(=O)C2C)cc1 (stereo not given),0,0,0,36
CC(NCCN(C)C)C(=O)NCc1ccco1 (stereo not given),0,0,0,0
Nc1c(C(=O)Nc2ccc(Oc3ccccc3)cc2)nnn1Cc1ccccc1,0,0,0,0
O=C(Cn1nnc2ccccc21)N/N=C/c1cc([N+](=O)[O-])ccc1O,0,0,73,0
Cc1cc2c(cc(C(=O)NCCc3ccccc3)n2C)s1,0,0,0,58
CCn1c(=N)c(C(=O)NC)cc2c(=O)n3cccc(C)c3nc21,0,0,0,32.2
CCOc1ccc(CN2CCc3c(nc(N4CCC(C)CC4)[nH]c3=O)C2)cc1,0,0,0,0
O=C(/C=C/c1ccccc1Cl)Nc1cccc(O)c1,0,0,0,38
Cc1c(C(=O)NC(C)C)sc2ncnc(N3CCN(c4ccccc4)CC3)c12,0,2.1,0,0
O=C(N/N=C/c1ccccc1)c1cccc(O)c1,0,0,0,34
CC(=O)C1=C(C)N(Cc2ccccc2)C(=O)N[C@@H]1c1cccc(C(F)(F)F)c1,0,0,0,-
CCOc1ccc(OCC(=O)Nc2cccc(C(=O)O)c2)cc1,0,0,0,0
Cc1nc(N2CCC(C(=O)O)CC2)c2oc3ccccc3c2n1,0,0,0,0
Cc1cc2nc(-c3cccnc3SCC(=O)NCc3ccco3)[nH]c2cc1C,0,0,0,37
COc1cc(Nc2nc(NCCN3CCOCC3)c3ncn(-c4ccccc4)c3n2)cc(OC)c1OC,0,0,0,42
CN1CCc2cc(CNC(=O)CCc3nnc(Cc4c[nH]c5ccccc45)o3)ccc21,0,0,0,0
Cc1cc(C)cc(NC(=O)CCS(=O)(=O)c2ccc3c(c2)SC(C)C(=O)N3)c1 (stereo not given),0,0,0,0
COc1ccc(C(=O)C2CC(C)(C)NC(C)(C)C2)cc1OC,0,0,0,0
SMILES,GPR151 ag,FBW7 activator,MITF primary,TEAD-YAP block
Cc1cc(C)c(S(=O)(=O)NCC(=O)Nc2cccc3ccccc23)c(C)c1,0,0,0,0
CCn1c2ccccc2c2cc(CN3CCN(S(=O)(=O)c4ccc(NC(C)=O)cc4)CC3)ccc21,0,0,0,0
CC(=O)NCCNC(=O)c1sccc1C,0,0,0,0
CCC(=O)N(/C=C1\Sc2ccccc2C1=O)c1ccc(C)cc1,0,0,0,53
COC(=O)COc1ccc(/C=C2\Oc3cc(OC)ccc3C2=O)cc1OC,0,0,0,0
COc1ccc(-c2csc3ncnc(NCCO)c23)cc1,0,0,0,38
CCOC(=O)C1(CCCc2ccccc2)CCN(C(=O)CCN2CCCO2)CC1,0,0,0,0
COc1ccc(S(=O)(=O)Nc2cc3c4c(oc3c3ccccc23)CCCC4=O)cc1,0,0,0,55.6
